From PubChem
Mito fusion act: mitochondrial division inhibition or fusion activation; S. cerevisiae fusion-defective mutant growth rescue, CellTiterGlo 48 h; actives 0.23% (n = 320,000); Potency, µM (top dose mostly 46.1 µM), most hits filed as activators; also: nearly all actives have a fitted effect of over 45% in size
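Temperature-sensitive fusion-defective S. cerevisiae (e.g. fzo1-1, mgm1-5) were grown with compound in YPEG medium (3% ethanol, 3% glycerol) for 48 hours at 37C. Growth rescue was measured as viability by CellTiterGlo luminescence after 10 minutes at ambient.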
TDP43 rescue: rescues yeast growth from TDP-43 toxicity. Potency, µM (top dose mostly 46.1 µM), actives largely listed as activators. TDP-43 expressing yeast growth rescue, BacTiter-Glo, 24 h. actives 1.8% (n = 410,000). AID 652104; also: nearly all actives have a fitted effect of over 50% in size
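Yeast cells expressing TDP-43 under galactose induction are exposed to compounds for 24 hr at 30 deg C. BacTiter-Glo luminescence measures growth, so protective compounds score as activators.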
aSyn yeast inh: alpha-synuclein toxicity inhibition in yeast. Potency, µM (titrated, usually from 46.1 µM), most hits filed as activators. actives 0.14% (n = 370,000). Yeast expressing alpha-synuclein, growth rescue, BacTiter-Glo, 24 h; also: nearly all actives have a fitted effect of over 65% in size
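Readout is rescue of growth in alpha-synuclein-expressing yeast, so inhibitors of toxicity appear as activators. Growth after 24 hr at 30 deg C in galactose medium is quantified by luminescence.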
FUS suppressor: suppressors of FUS proteinopathy in yeast. S. cerevisiae FUS-expressing, growth rescue, OD600, 24 h. Potency, µM (titrated, usually from 76.6 µM), usual class: activators. actives 0.24% (n = 390,000); also: nearly all actives have a fitted effect of over 55% in size
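Toxicity suppression screen in FUS-yeast. Cells induced with 2% galactose, starting OD 0.005, treated 24hr at 30C with compounds at multiple final concentrations; growth by OD600.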
Abeta yeast res: compounds reversing amyloid beta toxicity in yeast; AID 1347071; Potency, µM (top dose mostly 46.1 µM), most hits filed as activators; actives 0.063% (n = 410,000); yeast expressing A-beta42, growth rescue, OD600, 48 h; response scale: 0% DMSO, 100% iron-clioquinol control; also: nearly all actives have a fitted effect of over 55% in size
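Growth rescue measured by 600 nm absorbance after 48 h yeast culture at 30 C with compound. Values normalized between DMSO and an equimolar ferric chloride plus clioquinol control.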
A number is an active result; . = inactive; ? = inconclusive; / = not tested or not shown; [ ] = remark or other dose. Rows were chosen to be rich in hits. Some 2.2% of all compounds tested hit in one or more screens of this group. Calls follow the shape of the dose curve; as a rule, active = well fitted curve in the direction sought with a large enough effect; inconclusive = small, poorly fitted or top-dose-only effect, or another doubt; inactive = no such curve, though single readings can be large; an effect the other way counts as inactive or inconclusive.

SMILES | Mito fusion act | TDP43 rescue | aSyn yeast inh | FUS suppressor | Abeta yeast res
O=C(OCc1ccccc1)N1CCN(/[N+]([O-])=N/Oc2ccc([N+](=O)[O-])cc2[N+](=O)[O-])CC1 | / | / | . | / | /
CCCCOc1ccc(C(=O)NNC(=S)NC(=O)CC)cc1 | . | ? | . | . | .
CCC(CC)c1nnc(NC(=O)c2c(C)nn(Cc3ccccc3Cl)c2C)s1 | . | ? | . | 8.91µM | .
CC1CCN(c2nn3c(=O)c(C(=O)NCCc4ccccc4)cnc3s2)CC1 | / | 12.6µM | / | . | .
COC(=O)C1CCCN(C(=O)C(Cc2ccc3c(c2)OCO3)NC(C)=O)C1 (stereo not given) | / | / | / | . | /
C(=C\c1ccc2ccccc2n1)/c1cccnc1 | / | / | . | / | /
COc1ccc([N+](=O)[O-])cc1NCc1cccc([N+](=O)[O-])c1 | ? | 11.2µM | . | . | .
CCn1c(SCC(=O)Nc2nnc(C)s2)nnc1-c1ccco1 | . | . | . | . | .
O=C(Cc1c(Cl)cccc1Cl)Nc1ccncc1 | . | . | . | . | .
Cc1nc(CS(=O)(=O)c2ccccc2)cc(Sc2ccc(Cl)cc2Cl)n1 | ? | 13µM | . | . | .
C=CCNc1nc(Cl)nc(Nc2ccc(OC)cc2)n1 | . | . | . | . | .
COC(=O)c1ccn(CSc2c(F)c(F)cc(F)c2F)n1 | . | . | . | . | .
CCCC1CCC2(CCC(=O)N2CCO)CC1 (stereo not given) | / | / | / | . | /
COc1ccc(N(C(=O)c2ccc(Cl)cc2)S(=O)(=O)c2ccc(C)cc2)cc1 | / | . | / | ? | .
CCOc1ccc(NS(=O)(=O)c2cnc(Cl)c(Cl)c2)cc1 | . | . | . | / | .
CC(=C/c1ccccc1)/C=N/n1c(-c2ccco2)n[nH]c1=S | . | 11.2µM | / | . | .
O=C(NC(=S)NCc1ccccc1)c1ccc2c(c1)OCO2 | ? | 25µM | . | / | .
CCOC(=O)N1CCC(N2C(=O)c3ccccc3C2Nc2ccccc2C)CC1 (stereo not given) | . | . | . | . | .
Cc1ccc(-c2csc(NC(=O)c3c(C)noc3C)n2)s1 | / | 11µM | . | / | .
Cc1cccc(C)c1NC(=O)c1ccc2nc(CCc3ccccc3)oc2c1 | / | 13µM | / | . | .
Cc1cccc(-c2nnc(SCCC(=O)O)o2)c1 | / | . | . | . | .
Cc1cccc(OCc2nnc(SCC(=O)c3ccccc3)o2)c1 | . | 12.6µM | . | . | .
Cc1ccc(S(=O)(=O)N(C)CC(=O)O/N=C(\N)c2cccnc2)cc1 | / | . | . | / | .
CCC(C)(O)c1[nH]c2ccc(C(F)(F)F)cc2c1C (stereo not given) | . | 18µM | . | . | 14µM
CCc1ccc(OCC(=O)Nc2ccncc2)c(Br)c1 | . | . | . | . | .
SMILES | Mito fusion act | TDP43 rescue | aSyn yeast inh | FUS suppressor | Abeta yeast res
O=C(Nc1nc(-c2ccc(Cl)cc2Cl)cs1)C1CCCO1 (stereo not given) | . | 12.6µM | . | . | .
Cc1cccc(NC(=O)c2sc3cccc(Cl)c3c2Cl)c1 | / | . | / | . | .
COc1ccc(N2CC(NC(=O)c3ccc4c(c3)OCO4)CC2=O)cc1 (stereo not given) | / | . | / | . | .
Oc1c(N=NC(=S)Nc2ccccc2F)c2ccccc2n1Cc1ccccc1Cl | . | ? | . | . | .
CCOC(=O)N1CCN(C(=O)C[C@@H]2C[C@@]3(C(=O)OC)CCCCC=C3N(Cc3ccc(Cl)cc3Cl)C2=O)CC1 | / | 22.4µM | . | ? | .
CCNC1=C(Cl)C(=O)c2ccccc2C1=O | . | 13µM | . | . | .
COc1ccc([N+](=O)[O-])cc1NC(=O)CC(C)c1ccccc1 (stereo not given) | . | 15.8µM | . | . | ?
Cc1ccc(CNc2nc(-c3ccco3)nn2S(C)(=O)=O)cc1 | / | ? | / | . | ?
Cc1ccc(N2CCN(c3nc4ccc(C)cc4n4nnnc34)CC2)c(C)c1 | / | . | / | . | .
COc1ccc(S(=O)(=O)Oc2ccc3cccc(N)c3c2)cc1 | / | 15.8µM | ? | . | ?
CCCC(=O)NC1=C(Cl)C(=O)c2ccccc2C1=O | / | . | . | / | .
O=C(Nc1cccs1)Nc1ccc(Br)cc1F | . | 14µM | . | . | .
Cc1ccc(-c2nc3ccc(Cl)cn3c2Cc2cccc(F)c2)cc1 | / | 14µM | ? | . | .
CCc1ccccc1Nc1nc2ccccc2c2nncn12 | / | 17.8µM | / | . | .
CCOCCCn1c(=N)c(C(=O)NC(C)c2ccccc2)cc2c(=O)n3cccc(C)c3nc21 (stereo not given) | / | . | / | . | .
CCCc1cc(-c2n[nH]c(=S)n2CC)cs1 | . | 35µM | . | . | .
c1ccc(OCCNc2ccn3nc(-c4ccccc4)cc3n2)cc1 | / | . | . | . | .
CCOc1ccccc1COC(=O)c1cccc(-n2cnnn2)c1 | . | 18µM | . | . | .
CCCCc1nn2c(=O)cc(COC(=O)c3ccc(NC(=O)c4ccccc4Cl)cc3)nc2s1 | / | . | / | . | .
C=CCn1c(O)c(N=NC(=S)Nc2cccc(C)c2)c2ccccc21 | . | 11µM | ? | / | ?
CC(=O)Nc1cccc(/C(C)=N/NC(=S)NC(C)C)c1 | . | . | . | . | .
O=C(/C(=C/c1ccc(Cl)cc1)c1nc2ccccc2[nH]1)c1cccs1 | . | 3.16µM | . | . | .
COc1cccc(C(C)(O)c2nc(-c3ccc(F)c(Cl)c3)cs2)c1 (stereo not given) | / | . | . | . | .
O=[N+]([O-])c1cnc2ccccc2c1Sc1ccccc1 | / | / | / | . | /
C=C(C)c1cccc(C(C)(C)NC(=O)Nc2cc(C)ccn2)c1 | . | . | . | / | .
SMILES | Mito fusion act | TDP43 rescue | aSyn yeast inh | FUS suppressor | Abeta yeast res
O=C(NC(=S)NCc1ccc2c(c1)OCO2)c1ccccc1 | . | 16µM | . | . | ?
O=C(CNS(=O)(=O)c1cc2ccccc2s1)N1CCN(c2ccccn2)CC1 | / | / | / | . | /
Cn1c(=O)c(Sc2ccccc2)c(O)c2ccccc21 | . | 12.6µM | . | . | .
CCCC(=O)N1c2nc(C(C)C)nn2C2(CCCCC2)[C@@H]2CCCC[C@@H]21 | / | . | / | . | .
Cc1cc(C)nc(N(C#N)CCOc2ccc(Cl)cc2)n1 | . | 18µM | . | . | .
Cc1nn(C(=O)COc2ccccc2Br)c(C)c1Sc1ccccc1 | / | ? | / | . | .
